Source: PubChem
mTORC1 inh: inhibitors of mTORC1 signaling in Tsc2-/- p53-/- MEF cells; Tsc2-/- p53-/- MEF, phospho-rpS6 immunofluorescence/PI, 24 h; Potency, µM (highest dose often 38.3 µM), inactives show at the top dose activity change, negative = inhibition, hits mostly inhibitors; 0.78% of 44,000 active; AID 493208;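 note: potency is the fitted concentration of half-maximal effect; plate controls were DMSO for no effect and rapamycin for full effect; nearly all actives have a fitted effect of over 50% in size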
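Read-out: phospho-S6 Alexa-488 intensity over PI intensity per well, scored as % active cells using thresholds from rapamycin (7.5 nM) and DMSO controls. Tsc2-/-, p53-/- MEFs exposed to compound for 24 h; PI cell count recorded as viability.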
S16 F2sN tox: S16 Schwann cell cytotoxicity; S16 Pmp22-F2sN Schwann cells viability, CellTiter-Glo, 24 h; 0.48% of 43,000 active; Potency, µM (top dose mostly 57.5 µM), for inactives: at the top dose activity change, negative = cytotoxicity, most hits filed as cytotoxic; note: potency is the fitted concentration of half-maximal effect; % is set by controls: 0 for no effect and ±100 for the full control effect; nearly all actives have a fitted effect of over 65% in size
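CellTiter-Glo counter-screen, qHTS, 1536-well. Cells: S16(c9) Pmp22-F2sN, 500-1,000/well in DMEM + 10% FBS. Cpd 23 nL pin transfer, 24 h, 37C/5% CO2. Read: luminescence, CCD imager.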
SKOV3 invasion: inhibitors of ovarian cancer cell adhesion and invasion in omental model | Potency, µM (series often up to 45.8 µM), for the others: at the top dose activity change, negative = inhibition, most hits filed as inhibitors | 0.1% of 46,000 active | SKOV3ip1-GFP adhesion/invasion on 3D omental model, fluorescence;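 note: potency is the fitted concentration of half-maximal effect; plate controls were DMSO wells for no effect and tomatine positive control wells for full effect; nearly all actives have a fitted effect of over 65% in size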
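Adhesion/invasion was scored as fixed GFP-labeled SKOV3ip1 cell counts (488/509 nm), normalized to DMSO and tomatine controls. Cancer cells in serum-free medium, with four compound doses (0.36-46 umol/L), sat 2 hr at RT then 16 hr at 37 C on a 48 hr fibroblast/mesothelial/ECM culture.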
PMP22 txn: PMP22 gene transcription modulation. 2% of 43,000 active. Potency, µM (top dose mostly 57.5 µM), for the others: at the highest dose activity change, negative = inhibition, hits mostly inhibitors. S16 Pmp22-F2sN Schwann cells (luciferase reporters placed in the Pmp22 gene), FLuc/NLuc coincidence luminescence, 24 h. AID 1508649; active = clear falling dose curves in both reporters; inconclusive = both reporters move, but less clearly or upward; inactive = either reporter flat; the % is the NLuc reporter signal; note: potency is the fitted concentration of half-maximal effect; % is set by controls: 0 for no effect and ±100 for the full control effect
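Rat S16 Pmp22-F2sN cells, 500-1,000/well in phenol red-free DMEM + 10% FBS, compound-treated 24 h (37C, 5% CO2). Luminescence: FLuc read, Stop&Glo added, NLuc read.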
NLuc sat counter: counter-screen for PMP22 expression modulators: NanoLuc inhibition, saturating substrate. shares compounds with PMP22 txn. Secreted NLuc enzyme (filtered S16 cell medium), Nano-Glo luminescence. 4% of 690 active. Potency, µM (doses to about 57.5 µM), for inactives: at the highest dose activity change, negative = inhibition, usual class: inhibitors; note: potency is the fitted concentration of half-maximal effect; % is set by controls: 0 for no effect and ±100 for the full control effect
NLuc Km ctr: NanoLuc inhibition at Km substrate, PMP22 artifact check. shares compounds with PMP22 txn. secreted NLuc enzyme, coelenterazine luminescence, Km conditions. Potency, µM (titrated, usually from 57.5 µM), without a hit: at the top dose activity change, negative = inhibition, usual class: inhibitors. 5% of 690 active; note: potency is the fitted concentration of half-maximal effect; % is set by controls: 0 for no effect and ±100 for the full control effect
FLuc counter: counter-screen for PMP22 expression modulators: firefly luciferase inhibition; shares compounds with PMP22 txn; purified P. pyralis FLuc, luminescence, 10 min; Potency, µM (top dose mostly 57.5 µM), inactives show at the top dose activity, negative = inhibition, hits mostly inhibitors; 690 tested, under 10 active; note: % of control where 0% means no effect
Target sequence (P08659 whole entry, looked up): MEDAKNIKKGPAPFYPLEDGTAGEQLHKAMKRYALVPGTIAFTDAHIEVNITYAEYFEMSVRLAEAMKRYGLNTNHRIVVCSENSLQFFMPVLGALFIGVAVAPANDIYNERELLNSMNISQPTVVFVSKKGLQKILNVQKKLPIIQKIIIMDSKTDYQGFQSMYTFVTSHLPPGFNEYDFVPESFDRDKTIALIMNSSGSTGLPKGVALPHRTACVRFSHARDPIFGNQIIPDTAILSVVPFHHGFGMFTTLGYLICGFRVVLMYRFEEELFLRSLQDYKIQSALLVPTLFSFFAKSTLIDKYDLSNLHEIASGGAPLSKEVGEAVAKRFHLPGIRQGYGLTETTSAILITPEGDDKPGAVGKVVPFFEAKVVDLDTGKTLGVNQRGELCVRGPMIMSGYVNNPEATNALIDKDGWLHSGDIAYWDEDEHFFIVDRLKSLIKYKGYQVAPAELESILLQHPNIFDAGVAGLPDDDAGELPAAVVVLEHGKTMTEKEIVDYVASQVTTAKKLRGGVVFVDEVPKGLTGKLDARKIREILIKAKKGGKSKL
S16 viab conf: S16 Schwann cell cytotoxicity, confirmatory. AID 1508641. shares compounds with PMP22 txn. S16 Schwann cells viability, CellTiter-Glo ATP luminescence, 24 h. 7% of 690 active. Potency, µM (top dose mostly 57.5 µM), without a hit: at the highest dose activity change, negative = viability loss, hits mostly cytotoxic; note: potency is the fitted concentration of half-maximal effect; % is set by controls: 0 for no effect and ±100 for the full control effect
PMP22 txn conf: PMP22 transcription modulation, confirmatory | AID 1508646 | 22% of 690 active | Potency, µM (titrated, usually from 57.5 µM), without a hit: at the top dose activity change, negative = inhibition, usual class: inhibitors | S16 Schwann cells Pmp22-F2sN, dual luciferase, 24 h | shares compounds with PMP22 txn; active = clear falling dose curves in both reporters; inconclusive = both reporters move, but less clearly or upward; inactive = either reporter flat; the % is the FLuc reporter signal; note: potency is the fitted concentration of half-maximal effect
PMP22 prot conf: confirmation of modulators of rat PMP22 protein expression; 95 tested, under 10 active; Potency, µM (doses to about 27.9 µM), for the others: at the top dose activity change, negative = inhibition, actives largely listed as inhibitors; shares compounds with PMP22 txn; S16 Schwann cells Pmp22-HiBiT, luminescence, 48 h
Target sequence (P25094 whole entry, looked up): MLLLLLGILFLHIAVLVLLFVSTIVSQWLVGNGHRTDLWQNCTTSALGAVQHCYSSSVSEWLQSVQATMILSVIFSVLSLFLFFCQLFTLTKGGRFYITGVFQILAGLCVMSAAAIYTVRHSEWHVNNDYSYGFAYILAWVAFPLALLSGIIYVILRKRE
An asterisk follows results filed as active; i = inactive; ? = inconclusive; . = no result given. Only some compounds are listed: those with a hit (about 2.6% of all), similar ones and a draw of the others. Unless noted, calls come from the whole dose curve; as a rule, active = well fitted curve in the direction sought with a large enough effect; inconclusive = small, poorly fitted or top-dose-only effect, or another doubt; inactive = no such curve, though single readings can be large; an effect the other way counts as inactive or inconclusive.

SMILES	mTORC1 inh	S16 F2sN tox	SKOV3 invasion	PMP22 txn	NLuc sat counter	NLuc Km ctr	FLuc counter	S16 viab conf	PMP22 txn conf	others
COc1ccccc1Nc1nn2c(=O)c3ccc(C(=O)Nc4ccc(F)cc4)cc3nc2s1	-18.5%	20.9%	6.9%	2.99µM*	-3.2%	3.7%	-16.9%	13.7µM*	5.77µM*	PMP22 prot conf=?
CC(C)OCCCNc1ncnc2sc3c(c12)CCCC3	-20.2%	-10.0%	i	14.1µM*	-2.6%	-2.7%	-8.7%	-7.5%	-5.9%
Cc1ccc(C)c(N2CCN(CCCNC(=O)Cn3c(-c4cccs4)cc4ccccc43)CC2)c1	?	?	?	13.4µM*	-3.9%	-4.5%	-1.3%	?	?	PMP22 prot conf=14.7%
CCOC(=O)c1c(S(=O)(=O)N2CCCC(C(=O)N3CCN(c4cccc(C)c4C)CC3)C2)c(C)n(C)c1C (stereo not drawn)	-1.9%	-20.6%	i	17µM*	?	?	3.7%	-7.6%	-23.2%
CCCCCOC(=O)Nc1nc(=O)n([C@@H]2O[C@H](C)[C@@H](O)C2O)cc1F (stereo partly drawn)	.	.	4.7%	.	.	.	.	.	.
COc1ccc(NC(=O)c2c(NCc3ccc(C)o3)sc3c2CCCCC3)c(OC)c1	?	-25.0%	-10.2%	14.1µM*	?	?	-23.2%	6.9%	?
CCCN1CCN(CCCNC(=O)Cn2c(-c3cccs3)cc3ccccc32)CC1	1.3%	6.0%	4.5%	?	.	.	.	.	.	PMP22 prot conf=?
CCOc1ccc(CN2CCc3nc(N4CCN(c5ccccc5OC)CC4)ncc3C2)cc1OC	0.0%	-8.4%	-2.3%	17µM*	-2.4%	-0.4%	-1.2%	-11.2%	-41.3%
CCc1ccc(-c2nc(CN3CCC(C(=O)NCCc4ccc(Cl)cc4)CC3)c(C)o2)cc1	-3.7%	15.8%	4.5%	16.3µM*	-7.3%	1.8%	-12.9%	?	?
CCOc1ccn(-c2ccc(F)cc2)c(=O)c1C(=O)Nc1ccc(Oc2ccnc(N)c2Cl)c(F)c1	.	.	6.7%	.	.	.	.	.	.
Cc1cc(CN2CCN(c3cccc(C)c3C)CC2)cs1	0.0%	-12.7%	-7.1%	-29.9%	.	.	.	.	.
Cc1cnc(-c2cnc(NCCNc3ccc(C#N)cn3)nc2-c2ccc(Cl)cc2Cl)[nH]1	.	.	-16.8%	.	.	.	.	.	.
CC(C)(C)COc1ccc(-n2cc(C(=O)O)cn2)cc1C#N	.	.	10.8%	.	.	.	.	.	.
CC1(C)Cc2c(-c3ccccc3)c(-c3ccc(Cl)cc3)c(CC(=O)O)n2C1	.	.	-0.7%	.	.	.	.	.	.
COc1ccc(NC(=O)c2ccc3c(=O)n4nc(Nc5cccc(Cl)c5C)sc4nc3c2)cc1	-6.2%	?	0.5%	?	.	.	.	.	.
O=C(CCNS(=O)(=O)c1ccc2c(c1)CCN2C(=O)C1CC1)Nc1ccc(Cl)cc1	-0.6%	-28.3%	-6.1%	?	.	.	.	.	.
CC(=O)OCC(=O)[C@@]12OC(C)(C)O[C@H]1C[C@H]1[C@@H]3C[C@H](F)C4=CC(=O)C=C[C@]4(C)[C@@]3(F)[C@@H](O)C[C@@]12C	.	.	25.4%	.	.	.	.	.	.
O=C(COc1ccc(F)cc1)Nc1ccc2nc(SCC(=O)N3CCc4ccccc43)sc2c1	-0.6%	12.5%	4.5%	3.03µM*	?	-11.4%	-0.5%	-20.1%	?
CC(C)(C)OC(=O)Nc1ccc(-c2cc(C(=O)NCCCCCCC(=O)NO)no2)cc1	.	.	1.6%	.	.	.	.	.	.
CCOc1cc(C2c3c(oc4ccccc4c3=O)C(=O)N2Cc2ccccc2Cl)ccc1O (stereo not drawn)	-5.9%	2.5%	-8.1%	?	.	.	.	.	.
COC(=O)C=CC(=O)OC	.	.	14.6%	.	.	.	.	.	.
CCc1ccccc1NC(=O)CSc1ncc(S(=O)(=O)c2ccc(C(C)C)cc2)c(N)n1	0.3%	-2.1%	i	17.9µM*	?	1.0%	4.8%	21.4%	?
Cc1c(Cl)cccc1N1C(N)=C(C#N)C(c2cc(CN3CCOCC3)cs2)C2=C1CCCC2=O (stereo not drawn)	-2.9%	-5.6%	i	7.23µM*	?	?	-8.5%	-9.9%	-30.6%
Cc1ccc(NC(=O)c2c(Nc3ccccc3C)sc(C(=O)c3ccccc3)c2N)cc1	-14.1%	?	3.9%	?	.	.	.	.	.
COc1ccc(NC(=O)c2c(NCc3ccc(C)o3)sc3c2CCC(C)C3)c(OC)c1 (stereo not drawn)	?	?	1.7%	?	.	.	.	.	.
Cc1ccc(OCC(=O)Nc2ccc3nc(SCc4ccccc4)sc3c2)cc1	-2.0%	0.4%	1.3%	-39.5%	.	.	.	.	.
COc1cc(NS(=O)(=O)c2ccc3[nH]c4c(c3c2)CCCCCC4)cc(OC)c1	?	-17.0%	0.9%	?	.	.	.	.	.
